Assay outcomes (PubChem BioAssay)
SW480 rerep – inducers of DNA re-replication in SW480 colon cancer cells; AID 624297; Potency, µM (doses to about 46.1 µM), inactives show at the highest dose re-replication activation, usual class: activators; actives 1.8% (n = 340,000); SW480 DNA re-replication, Hoechst DNA content imaging, 48 h; also: % of control where 0% means no effect; nearly all actives have a fitted effect of over 55% in size
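Compounds, transferred as 23 nL by pin tool, were incubated with cells for 48 hr; DNA content per nucleus was then quantified by Hoechst staining and fluorescence plate imaging.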
KB-V1 cytotox – KB-V1 MDR subline cytotoxicity; KB-V1 MDR cells viability, CellTiter-Glo, 72 h; actives 3.4% (n = 400,000); AID 1347076; Potency, µM (titrated, usually from 46.1 µM), usual class: cytotoxic; also: % is scaled to controls: 0 for no effect and ±100 for the full control effect; nearly all actives have a fitted effect of over 60% in size
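Luminescent ATP read-out (CellTiter-Glo, 10 min) measures survival of drug-selected KB-V1 MDR cells after 72 h, 37 degrees C compound exposure. Medium: phenol-red-free DMEM, 10% FBS. Values from fitted concentration-response curves.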
KB-3-1 cytotox – KB-3-1 parental cell cytotoxicity; AID 1347075; KB-3-1 viability, CellTiter-Glo ATP luminescence, 72 h; Potency, µM (titrated, usually from 46.1 µM), hits mostly cytotoxic; actives 1.4% (n = 400,000); also: % is scaled to controls: 0 for no effect and ±100 for the full control effect; nearly all actives have a fitted effect of over 60% in size
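72 h, 37 °C compound treatment of KB-3-1 parental cells; CellTiter-Glo added, 10 min, luminescence read. Data corrected against DMSO-only plates and normalized before curve fitting.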
HT1080 IDH1KD tx – kills HT-1080 cells with IDH1 knockdown | actives 2% (n = 360,000) | HT-1080 IDH1 knockdown viability, ATP luminescence, 48 h | Potency, µM (titrated, usually from 46.1 µM), for the others: at the highest dose activity, negative = toxicity, usual class: cytotoxic;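 also: 0% = DMSO wells and -100% = cell-free medium wells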
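HT-1080-IDH1KD cells (IDH1 knocked down), 750/well in RPMI with 5% FBS, treated with compound 48 h at 37 degrees C. Viability by CellTiter-Glo luminescence, normalised to DMSO and no-cell wells; concentration-response curves classed.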
MCF10A rereplic – induces DNA re-replication in MCF 10a normal breast cells. MCF 10A DNA re-replication, Hoechst nuclear intensity, 48 h. Potency, µM (top dose mostly 46.1 µM), inactives show top-dose activity, positive = re-replication, hits mostly activators. actives 2.9% (n = 350,000). AID 624296; also: % of control where 0% means no effect; nearly all actives have a fitted effect of over 50% in size
HT1080NT lethal – kills 2HG-producing HT-1080-NT fibrosarcoma cells | HT-1080-NT fibrosarcoma viability, CellTiter-Glo ATP luminescence, 48 h | Potency, µM (doses to about 46.1 µM), inactives show at the top dose activity, negative = less viability, most hits filed as cytotoxic | actives 1.6% (n = 360,000);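 also: NT is the 2HG producing partner of a matched IDH1 knockdown line; 0% = DMSO-treated cells and -100% = media-only wells without cells; nearly all actives have a fitted effect of over 55% in size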
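A 48-hour cytotoxicity screen used HT-1080-NT cells plated 2 hours before compound delivery. ATP-based CellTiter-Glo luminescence measured viability, normalized to DMSO and no-cell controls.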
Starred values were filed as active, the others as inactive; i = inactive; ? = inconclusive; . = no result given; ! = not confirmed by another sample; [ ] = dose if it differs, or a comment. A selection: hits, their analogues and other compounds. The true share with any hit is near 7.9%. Calls follow the shape of the dose curve; as a rule, active = well fitted curve in the direction sought with a large enough effect; inconclusive = small, poorly fitted or top-dose-only effect, or another doubt; inactive = no such curve, though single readings can be large; an effect the other way counts as inactive or inconclusive. Potency is read from the fitted curve at half-maximal effect.

SMILES	SW480 rerep	KB-V1 cytotox	KB-3-1 cytotox	HT1080 IDH1KD tx	MCF10A rereplic	HT1080NT lethal
CCc1nn(C(C)C(=O)N2CCN(c3ccc(OC)cc3)CC2)c(=O)c2cc3occc3n12 (stereo unspecified)	?	i	9.2µM*	?	?	-25.8%
Cc1cc2nc(-c3cccc(Cl)c3)c(Cc3cccc(Cl)c3)n2c(C)c1Br	.	i	?	1.6%	.	5.7%
Cc1cc2cc(CNC(=O)CCC(=O)O)ccc2n1C	-6.4%	i	i	4.1%	-5.7%	5.6%
COc1cc(C)c(/C=C/C(C)=C/C=C/C(C)=C/C(=O)O)c(C)c1C	8.8%	i	i	-27.7%	8.2µM*	-1.0%
CCCN1CCC(=O)N(CCSc2ccc(C)cc2)CC1	1.9%	i	?	5.6%	-12.6%	0.3%
COc1cccc(-c2nn(-c3ccc(C)cc3)cc2C(=O)N(C)CC(=O)Nc2cccc(F)c2)c1	10.1%	i	?	?	?	-24.4%
COc1ccccc1CCn1cnc(-c2ccc(Br)cc2)c1C(C)C	.	?	?	23.1µM*	.	23.1µM*
O=C(CSc1nc2ccccc2c2nc(-c3ccccc3)nn12)Nc1ccc(Br)cc1	.	i	i	.	.	.
CN(c1ccccc1)S(=O)(=O)c1ccc(Cl)c(C(=O)Nc2nn[nH]n2)c1	-9.0%	i	?	8.1%	-4.1%	-11.9%
CCn1c(C(=O)NCc2ccccn2)cc2sccc21	-5.7%	14.6µM*	i	2.7%	10.3%	18.7%
C/C(=N\NC(=O)COc1ccc(C)cc1Br)c1cc([N+](=O)[O-])cs1	9.2µM*	?	20.6µM*	?	8.2µM*	?
CC(=O)N(C(C)=O)c1nc(-c2ccccc2)cn1/N=C/c1ccccc1	-3.1%	?	?	?	11.6µM*	?
CCn1nc(C)cc1C(=O)N1CCCC(C(=O)c2ccc3ccccc3c2)C1 (stereo unspecified)	3.6%	i	i	-6.5%	?	-5.9%
COc1ccc(C(=O)c2ccc(CC#N)s2)cc1	5.5%	?	?	?	-2.2%	?
CC1CCN(c2nc3c(c(=O)n(C)c(=O)n3C)n2CCSc2nc3ccccc3s2)CC1	12.4%	14.6µM*	?	-9.6%	?	-7.2%
COc1cc(Nc2ccccc2Cl)c([N+](=O)[O-])nc1[N+](=O)[O-]	4.61µM*	i	i	?	?	?
c1ccc2[nH]c(-c3cscn3)nc2c1	6.9%	i	i	2.1%	1.8%	3.0%
O=C1c2ccccc2OC2(C=Cc3ccccc3O2)N1Cc1ccccc1 (stereo unspecified)	?	4.11µM*	?	18.4µM*	13µM*	?
COc1ccc(C)cc1-n1nnnc1SCc1csc(C)n1	0.9%	i	i	4.8%	2.2%	9.1%
O=C(c1ccccc1)c1nn(-c2ccc(Cl)cc2)cc1C(=O)c1cc2ccccc2oc1=O	4.8%	7.31µM*	?	-12.0%	?	-3.2%
COc1cccc(NC(=O)CN(C)C(=O)c2c(C)nn(-c3ccccc3)c2Cl)c1	13.3%	i	i	0.0%	-0.7%	-18.3%
CN(C)c1ccc(NC(=O)c2cn(-c3ccccc3)nc2-c2cccs2)cc1	-0.1%	?	i	-5.3%	17.8%	0.4%
COc1cc2c(c(OC)c1OC)-c1ccc(NC(=O)c3ccc(F)cc3)c(=O)cc1[C@@H](NC(C)=O)CC2	?	i	?	?	3.26µM*	?
CCOc1ccccc1N1CCN(C(=O)C2c3ccccc3Oc3ccccc32)CC1	16.4µM*	14.6µM*	13µM*	18.4µM*	6.51µM*	?
CC(O)(CS(=O)(=O)Cc1ccccc1)C(=O)Nc1ccc(C(F)(F)F)cc1 (stereo unspecified)	-8.0%	20.6µM*	i	?	19.6%	-8.9%
SMILES	SW480 rerep	KB-V1 cytotox	KB-3-1 cytotox	HT1080 IDH1KD tx	MCF10A rereplic	HT1080NT lethal
Cc1cc(C)cc(NC(=O)NCc2noc3ccccc23)c1	.	i	i	.	.	.
Cc1c(N(C)S(=O)(=O)c2cccc(C(=O)NC(C)C)c2)c(=O)n(-c2ccccc2)n1C	-5.8%	i	i	26.5%	0.8%	19.6%
COc1ccc2nc(N3C(=O)C(O)=C(C(=O)c4ccco4)C3c3ccc(C)o3)sc2c1 (stereo unspecified)	-6.0%	?	i	-27.8%	?	-25.9%
Cc1c(N/C(=N/S(=O)(=O)c2ccccc2)c2ccc(Cl)cc2)c(=O)n(-c2ccccc2)n1C	-137.9%	23.1µM*	i	8.5%	-6.2%	0.6%
CCCc1cc(=O)oc2cc(OCc3cccc(OC)c3)c(Cl)cc12	1.1%	i	i	20.3%	-4.3%	?
O=C1NC(c2ccc(Br)cc2)Nc2ccccc21 (stereo unspecified)	?	6.51µM*	?	11.6µM*	18.4µM*	5.8µM*
Cc1[nH]nc2ncc(C(=O)c3cc(F)ccc3O)cc12	?	8.2µM*	?	-15.4%	3.5%	-15.3%
c1cc2cc(-c3c(-c4ccc5c(c4)OCO5)noc3-c3ccsc3)ccc2[nH]1	-3.8%	20.6µM*!	?	?	?	-26.3%
Cc1cccc(NC(=O)c2ccc(N3CCOCC3)c([N+](=O)[O-])c2)n1	-16.1%	?	i	5.7%	1.9%	5.8%
CN1CCN(c2ccc(Cl)cc2NC(=O)CN2C(=O)NC(C)(c3ccccc3)C2=O)CC1 (stereo unspecified)	15.2%	i	i	-8.7%	-2.8%	-15.3%
CCCN1CN(Cc2ccccc2)CNC1=S	3.5%	i	i	14.6%	-3.1%	7.9%
CC1=CC(=O)c2ccccc2C1=O	-14.2%	i	i	4.8%	0.5%	27.4%
N=c1c2c(n(Cc3cccc(Cl)c3)c3c1CCC3)CCCC2	2.6%	i	?	10µM*	-3.8%	6.31µM*
Cc1cc(C)c2cc(C#N)c(N3CCCN(C(=S)NCCCN(C)C)CC3)nc2c1	?	?	?	?	7.31µM*	?
Cc1ccc(-n2c(SCC(=O)OC(C)C)nnc2-c2ccccn2)cc1	1.0%	20.6µM*	i	3.0%	-2.7%	-20.0%
Cc1ccc(-c2csc(N)n2)cc1	-3.7%	i	i	-0.4%	-7.9%	-1.2%
O=C(/C=C/c1cccc([N+](=O)[O-])c1)c1ccco1	?	i	i	0.2%	136.2%	-19.4%
O=C(NCC1(N2CCOCC2)CCCCC1)c1cccc(S(=O)(=O)N2CCc3ccccc3C2)c1	5.6%	i	i	-16.2%	14.6µM*	-5.2%
